# According to PubChem BioAssay AID651903 (Broad Institute, 2012):
# Screen size: about 22,000 compounds; about 1,100 (5%) were called active. This is one part of a sample in which actives are shown more often than they occur. Rule as the data show it: active = activity score above about 55%; inconclusive = no clear call, values can overlap the other calls; inactive = below that.
# Experiment: T. cruzi growth inside host cells – cell-based, plate reader, single point, set 2, primary screen (AID 651903);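 also: parasites and compound incubated about four days before reading; 0% = median of neutral control wells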
# Conditions: intracellular Trypanosoma cruzi in host cells, at 5.01 µM, hits give high values
row,Compound,activity score (inhibition)
1,CC(C)NC(=O)Nc1ccc2c(c1)C(=O)N([C@H](C)CO)C[C@H](C)[C@H](CN(C)C(=O)Nc1ccc(C(F)(F)F)cc1)OCCCC[C@@H](C)O2,56.9% (active)
2,Cc1noc(C)c1NC(=O)Nc1ccc2c(c1)CC(=O)N([C@H](C)CO)C[C@@H](C)[C@@H](CN(C)Cc1ccc(C(F)(F)F)cc1)O2,-9.04% (inactive)
3,C[C@H]1CN([C@@H](C)CO)C(=O)Cc2cc(NC(=O)Nc3cccc4ccccc34)ccc2O[C@H]1CN(C)CC1CC1,-24.3% (inactive)
4,C[C@H]1CN([C@@H](C)CO)C(=O)c2cccc(NC(=O)CCCCCC(=O)Nc3ccccc3N)c2O[C@@H]1CN(C)S(=O)(=O)c1cn(C)cn1,-40.6% (inactive)
5,C[C@H]1CN([C@@H](C)CO)C(=O)CCCn2nncc2CO[C@H]1CN(C)Cc1cccc(C(=O)O)c1,-16.6% (inactive)
6,C[C@H]1CN([C@@H](C)CO)C(=O)Cc2cc(NC(=O)Nc3ccc(F)cc3)ccc2O[C@H]1CN(C)S(=O)(=O)c1ccccc1,10.9% (inactive)
7,Cc1noc(C)c1S(=O)(=O)Nc1ccc2c(c1)C(=O)N([C@@H](C)CO)C[C@H](C)[C@H](CN(C)Cc1ccc(C(=O)Nc3ccccc3N)cc1)O2,74% (active)
8,C[C@H]1CN([C@@H](C)CO)C(=O)c2cccc(NS(=O)(=O)c3ccccc3)c2O[C@@H]1CN(C)C(=O)Nc1ccc(C(F)(F)F)cc1,34.3% (inactive)
9,COc1ccc(S(=O)(=O)Nc2ccc3c(c2)C(=O)N([C@H](C)CO)C[C@@H](C)[C@@H](CN(C)Cc2ccccc2)O3)cc1,-14.1% (inactive)
10,COc1ccc(CN(C)C[C@H]2Oc3c(NC(=O)c4ccncc4)cccc3C(=O)N([C@H](C)CO)C[C@@H]2C)cc1,80.9% (active)
11,C[C@H](CO)N1C[C@H](C)[C@@H](CN(C)S(C)(=O)=O)Oc2c(NC(=O)c3ccc(-c4nccs4)cc3)cccc2C1=O,-3.29% (inactive)
12,C[C@@H]1CN([C@H](C)CO)C(=O)Cc2cc(NC(=O)Nc3ccc(F)cc3)ccc2O[C@@H]1CN(C)C(=O)Nc1ccc2c(c1)OCO2,-18.5% (inactive)
13,Cc1noc(C)c1NC(=O)N(C)C[C@H]1Oc2ccc(NC(=O)Nc3ccc(C(F)(F)F)cc3)cc2CC(=O)N([C@@H](C)CO)C[C@@H]1C,-4.63% (inactive)
14,C[C@H](CO)N1C[C@H](C)[C@H](CN(C)Cc2ccncc2)Oc2ccc(NC(=O)Cc3cn(C)c4ccccc34)cc2CC1=O,4.58% (inactive)
15,COc1ccc(S(=O)(=O)Nc2ccc3c(c2)C(=O)N([C@H](C)CO)C[C@H](C)[C@@H](CN(C)Cc2ccc(-c4ccccc4)cc2)O3)cc1,55.9% (active)
16,COc1ccc(S(=O)(=O)Nc2ccc3c(c2)CC(=O)N([C@H](C)CO)C[C@@H](C)[C@@H](CN(C)S(=O)(=O)c2ccc(F)cc2)O3)cc1,60.4% (active)
17,C[C@@H]1CN([C@@H](C)CO)C(=O)c2cccc(NC(=O)Nc3ccc(C(F)(F)F)cc3)c2O[C@@H]1CN(C)S(=O)(=O)c1ccc(F)cc1,71.6% (active)
18,C[C@@H]1CN([C@H](C)CO)C(=O)c2cccc(NC(=O)Nc3ccc(F)cc3)c2O[C@@H]1CN(C)C(=O)Nc1ccc(C(F)(F)F)cc1,-4.83% (inactive)
19,COc1cc(/C=N\NC(=O)CCCCCCC(=O)NO)c(Br)cc1O,22.6% (inactive)
20,C[C@@H]1CN([C@H](C)CO)C(=O)c2cccc(NC(=O)c3nc4ccccc4s3)c2O[C@@H]1CN(C)Cc1ccc(Oc2ccccc2)cc1,24.2% (inactive)

row,Compound,activity score (inhibition)
1,C[C@@H]1CN([C@H](C)CO)C(=O)c2cc(NC(=O)Nc3ccccc3)ccc2O[C@H]1CN(C)Cc1ccc(Cl)c(Cl)c1,-34% (inactive)
2,C[C@H]1CN([C@@H](C)CO)C(=O)Cc2cc(N(C)C)ccc2O[C@@H]1CN(C)Cc1ccc(-c2ccccc2)cc1,68.2% (active)
3,COc1ccc(NC(=O)Nc2ccc3c(c2)CC(=O)N([C@H](C)CO)C[C@H](C)[C@H](CN(C)S(=O)(=O)c2ccccc2)O3)cc1,-4.14% (inactive)
4,C[C@H](CO)N1C[C@H](C)[C@H](CN(C)S(=O)(=O)c2cn(C)cn2)Oc2c(NC(=O)c3ccc(-c4nccs4)cc3)cccc2C1=O,-7.9% (inactive)
5,C[C@@H]1CN([C@@H](C)CO)C(=O)Cc2cc(NC(=O)C3CC3)ccc2O[C@@H]1CN(C)S(C)(=O)=O,-20.7% (inactive)
6,C[C@H](CO)N1C[C@H](C)[C@H](CN(C)Cc2ccc(C(F)(F)F)cc2)Oc2ccc(NS(=O)(=O)c3ccc(Cl)cc3)cc2C1=O,60.9% (active)
7,C[C@@H]1CCCCO[C@H](CN(C)Cc2ccncc2)[C@@H](C)CN([C@H](C)CO)C(=O)c2cc(NC(=O)CCCN(C)C)ccc2O1,-8.02% (inactive)
8,C[C@@H]1CN([C@H](C)CO)C(=O)Cc2cc(NS(=O)(=O)c3ccc(F)cc3)ccc2O[C@@H]1CN(C)S(=O)(=O)c1ccc(F)cc1,47.1% (inactive)
9,C[C@@H]1CN([C@@H](C)CO)C(=O)Cc2cc(NC(=O)Cc3ccccc3)ccc2O[C@@H]1CN(C)Cc1ccc2c(c1)OCO2,32.2% (inactive)
10,Cc1noc(C)c1NC(=O)Nc1ccc2c(c1)C(=O)N([C@@H](C)CO)C[C@H](C)[C@H](CN(C)CC1CCCCC1)O2,7.21% (inactive)
11,C[C@H]1CN([C@@H](C)CO)C(=O)c2cccc(NC(=O)Nc3ccc(C(F)(F)F)cc3)c2O[C@@H]1CN(C)Cc1ccccc1,8.46% (inactive)
12,C[C@H](CO)N1C[C@H](C)[C@@H](CN(C)C)Oc2ccc(N(C)C)cc2C1=O,-14.7% (inactive)
13,C[C@H](CO)N1C[C@H](C)[C@H](CN(C)C(=O)Nc2ccc(F)cc2)Oc2ncc(-c3cc4ccccc4o3)cc2C1=O,78.2% (active)
14,C[C@@H]1CN([C@@H](C)CO)C(=O)c2cc(NS(=O)(=O)c3ccccc3)ccc2O[C@@H]1CN(C)Cc1ccc(C(=O)Nc2ccccc2N)cc1,34.8% (inactive)
15,Cc1ccc(S(=O)(=O)N(C)C[C@@H]2Oc3ccc(NS(=O)(=O)c4c(C)noc4C)cc3CC(=O)N([C@H](C)CO)C[C@H]2C)cc1,4.67% (inactive)
16,C[C@H](CO)N1C[C@H](C)[C@H](CN(C)CC2CCCCC2)Oc2ccc(NC(=O)CCCCCC(=O)Nc3ccccc3N)cc2C1=O,0.222% (inactive)
17,Cc1noc(C)c1S(=O)(=O)Nc1ccc2c(c1)C(=O)N([C@H](C)CO)C[C@H](C)[C@H](CN(C)S(=O)(=O)c1cn(C)cn1)OCCCC[C@@H](C)O2,-39.1% (inactive)
18,COc1ccc(S(=O)(=O)N(C)C[C@@H]2Oc3ccc(NC(=O)C4CC4)cc3CC(=O)N([C@@H](C)CO)C[C@@H]2C)cc1,-7.17% (inactive)
19,C[C@H](CO)N1C[C@H](C)[C@H](CN(C)Cc2ccc(C(F)(F)F)cc2)Oc2ccc(N(C)C)cc2CC1=O,50.9% (inactive)
20,Cc1ccc(S(=O)(=O)Nc2ccc3c(c2)CC(=O)N([C@@H](C)CO)C[C@H](C)[C@H](CN(C)Cc2ccc(C(=O)Nc4ccccc4N)cc2)O3)cc1,66.2% (active)

row,Compound,activity score (inhibition)
1,Cc1ccc(S(=O)(=O)Nc2ccc3c(c2)C(=O)N([C@@H](C)CO)C[C@@H](C)[C@H](CN(C)Cc2ccc(C(F)(F)F)cc2)O3)cc1,52.7% (inactive)
2,C[C@@H]1CN([C@@H](C)CO)C(=O)c2cc(NC(=O)c3ccncc3)ccc2O[C@@H]1CN(C)Cc1ccncc1,-7.68% (inactive)
3,Cc1ccc(S(=O)(=O)N(C)C[C@@H]2Oc3ncc(-c4cc5ccccc5o4)cc3C(=O)N([C@H](C)CO)C[C@@H]2C)cc1,76.5% (active)
4,C[C@H](CO)N1C[C@H](C)[C@H](CN(C)C(=O)Nc2ccccc2)Oc2c(NC(=O)Nc3ccc(C(F)(F)F)cc3)cccc2C1=O,70.2% (active)
5,CNC[C@H]1Oc2c(NC(=O)C3CC3)cccc2C(=O)N([C@@H](C)CO)C[C@@H]1C,-26.9% (inactive)
6,COc1ccc(S(=O)(=O)N(C)C[C@H]2Oc3ccc(NS(=O)(=O)c4ccc(C)cc4)cc3CC(=O)N([C@@H](C)CO)C[C@@H]2C)cc1,-20.8% (inactive)
7,C[C@@H]1CN([C@H](C)CO)C(=O)Cc2cc(NC(=O)NC3CCCCC3)ccc2O[C@H]1CN(C)Cc1ccc(Cl)c(Cl)c1,7.26% (inactive)
8,C[C@H]1CN([C@@H](C)CO)C(=O)c2cc(NC(=O)c3ccncc3)ccc2O[C@H]1CN(C)Cc1ccc(C(=O)Nc2ccccc2N)cc1,37.7% (inactive)
9,COc1ccc(S(=O)(=O)Nc2ccc3c(c2)C(=O)N([C@@H](C)CO)C[C@@H](C)[C@@H](CN(C)S(C)(=O)=O)O3)cc1,-8.35% (inactive)
10,C[C@H]1CN([C@@H](C)CO)C(=O)Cc2cc(NC(=O)NC3CCCCC3)ccc2O[C@@H]1CN(C)Cc1ccc(Oc2ccccc2)cc1,75.3% (active)
11,C[C@@H]1CN([C@H](C)CO)C(=O)Cc2cc(NC(=O)CCCN(C)C)ccc2O[C@@H]1CN(C)Cc1ccc(Oc2ccccc2)cc1,-28.8% (inactive)
12,C[C@@H]1CN([C@@H](C)CO)C(=O)c2cccc(NC(=O)Nc3cccc4ccccc34)c2O[C@H]1CN(C)S(=O)(=O)c1ccccc1,-9.51% (inactive)
13,C[C@@H]1CN([C@H](C)CO)C(=O)c2cccc(NC(=O)Nc3cccc4ccccc34)c2O[C@@H]1CN(C)C(=O)Nc1cccc2ccccc12,4.54% (inactive)
14,COc1ccc(NC(=O)Nc2cccc3c2O[C@H](CN(C)S(=O)(=O)c2cn(C)cn2)[C@H](C)CN([C@@H](C)CO)C3=O)cc1,-20.8% (inactive)
15,O=C(O)c1cccc(/C=N/NC(=O)c2cccc(C(=O)NO)c2)c1,-15.8% (inactive)
16,CC(C)NC(=O)Nc1cccc2c1O[C@H](CN(C)CC1CCCCC1)[C@H](C)CN([C@H](C)CO)C2=O,-12% (inactive)
17,C[C@@H]1CN([C@@H](C)CO)C(=O)c2cc(NC(=O)c3ccncc3)ccc2O[C@@H]1CN(C)S(C)(=O)=O,-8.16% (inactive)
18,CC(C)NC(=O)N(C)C[C@@H]1OCCCC[C@@H](C)Oc2ccc(NC(=O)Nc3ccccc3)cc2C(=O)N([C@H](C)CO)C[C@@H]1C,-24.2% (inactive)
